An excerpt weighted towards active compounds, which were near 12% of everything screened.
AMA1 RON2 block – qHTS for Inhibitors of AMA1-RON; Towards Development of Antimalarial Drug Lead: Primary Screen. Plasmodium falciparum AMA1 (3D7) - RON2 peptide interaction. AlphaScreen AMA1-biotinylated RON2 peptide binding. actives 0.2% (n = 360,000). Potency, µM (doses to about 58.2 µM), inactives show at the top dose activity change, negative = inhibition, usual class: inhibitors;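 also: 0% = vehicle wells and -100% = peptide control; nearly all actives have a fitted effect of over 45% in size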
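AMA1 (3D7) with his tag at 25 nM final met compounds first, then biotinylated RON2 peptide at 25 nM; detection used donor plus acceptor beads, 10 µg/mL apiece, read by AlphaScreen after 30 min at room temperature.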
HCV inh – qHTS Assay for Inhibitors of Hepatitis C Virus (HCV) | Potency, µM (series often up to 41.8 µM), inactives show top-dose activity change, negative = inhibition, hits mostly inhibitors | AID 651820, 2012 | actives 3.4% (n = 340,000) | Huh7.5.1 HCVcc-Cre infection, luciferase reporter, 44 h; also: % is scaled to controls: 0 for no effect and ±100 for the full control effect
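Cells seeded at 1,000/well and cultured 4 h, then compounds added followed by HCVcc-Cre virus (~0.5 moi). After 44 h further culture, luciferase substrate was added, plates held 15 min at room temperature, and luminescence read for 15 sec.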
Pf growth 48h – Primary qHTS for delayed death inhibitors of the malarial parasite plastid, 48 hour incubation. AID 504832, 2011. Potency, µM (titrated, usually from 28.7 µM), without a hit: top-dose activity change, negative = inhibition, most hits filed as inhibitors. actives 5.9% (n = 310,000). P. falciparum luciferase growth in erythrocytes, 48 h; also: % is scaled to controls: 0 for no effect and ±100 for the full control effect
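Parasite viability was followed by luminescence of a genomically integrated firefly luciferase. Cultures held 0.1% parasitemia at 2% hematocrit (final), incubated under 5% CO2 at 37 C.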
Pf growth 96h – Primary qHTS for delayed death inhibitors of the malarial parasite plastid, 96 hour incubation; Potency, µM (titrated, usually from 28.7 µM), without a hit: top-dose activity change, negative = inhibition, actives largely listed as inhibitors; actives 6.9% (n = 320,000); P. falciparum luciferase reporter growth, 96 h; AID 504834, 2011; also: % is scaled to controls: 0 for no effect and ±100 for the full control effect
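Compounds incubated with erythrocytes infected by luciferase-expressing P. falciparum (2% hematocrit, 0.05% parasitemia final) for 96 hours, 37 C in 5% CO2. Growth inhibition scored as decreased luciferase luminescence.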
SARS PLpro yeast – qHTS of Yeast-based Assay for SARS-CoV PLP; S. cerevisiae expressing SARS-CoV PLpro, growth rescue; Potency, µM (top dose mostly 32.9 µM), for the others: at the top dose activity, positive = growth rescue, actives largely listed as activators; actives 0.19% (n = 330,000); calls by dose curve; also: 0% is about no effect; nearly all actives have a fitted effect of over 55% in size
NS1 inh – qHTS Assay for Inhibitors of Influenza NS1 Protein Function; Potency, µM (doses to about 46.1 µM), without a hit: top-dose activity, positive = more growth; actives 0.4% (n = 270,000); calls by dose curve; also: actives are rising curves; nearly all actives have a fitted effect of over 50% in size
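S. cerevisiae expressing influenza A NS1, grown in glucose, washed, then diluted 1:100 into pH 6.0 -URA galactose medium with 23 nl compound. Growth recovery read as OD600; NS1-free strain serves as control.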
The depositor's hits bear a star; [ ] = remark or other dose. Unless noted, calls follow the shape of the dose curve; as a rule, active = well fitted curve in the direction sought with a large enough effect; inconclusive = small, poorly fitted or top-dose-only effect, or another doubt; inactive = no such curve, though single readings can be large; an effect the other way counts as inactive or inconclusive. Potency is read from the fitted curve at half-maximal effect.

What do the screens show for `CC(C(=O)Nc1ccc2c(c1)OCO2)N1CCC(N2CCCCC2)CC1` (configuration not stated)?
AMA1 RON2 block: inconclusive; HCV inh: 0%; Pf growth 48h: -13%; Pf growth 96h: 23%; SARS PLpro yeast: -2%

What do the screens show for `CCCCn1c(N)c(N(CCOC)C(=O)COC(=O)c2ccccc2NCCO)c(=O)[nH]c1=O`?
AMA1 RON2 block: 2%; HCV inh: 3%

How did CC1(c2ccccc2)NC(=O)N(CC(=O)N2CCc3ccccc32)C1=O (configuration not stated) do in these assays?
AMA1 RON2 block: -12%

How did CCOC(=O)C1=C(C)N=c2s/c(=C/c3ccc(OCC(=O)O)c(OC)c3)c(=O)n2C1c1ccc(Cl)cc1 (configuration not stated) do in these assays?
AMA1 RON2 block: 2%; HCV inh: 0%

What do the screens show for `Nc1nc(SCc2c(Cl)cccc2Cl)n[nH]1`?
AMA1 RON2 block: -7%; HCV inh: 11%; Pf growth 96h: 1.3µM*; SARS PLpro yeast: 2%; NS1 inh: -7%

Results for COc1ccc(/C=C2\Sc3ccc(C(=O)NCCN4CCCCCC4)cc3N(C)C2=O)cc1 ?
AMA1 RON2 block: -15%; HCV inh: inconclusive; Pf growth 48h: 3.3µM*; Pf growth 96h: -4%; SARS PLpro yeast: 1%; NS1 inh: 8%

How did CN(C)C(=O)C1Cc2ccccc2CN1S(=O)(=O)c1ccc(F)cc1 (configuration not stated) do in these assays?
AMA1 RON2 block: 11%; HCV inh: -3%; Pf growth 48h: 8%; Pf growth 96h: 4.1µM*; SARS PLpro yeast: 1%; NS1 inh: -43%

What do the screens show for `CCCCCc1nnc(NC(=O)Cn2cnc3ccccc3c2=O)s1`?
AMA1 RON2 block: 0%; HCV inh: 19%; Pf growth 48h: 20%; Pf growth 96h: 13%; SARS PLpro yeast: -2%; NS1 inh: -9%

What do the screens show for `COC(=O)[C@H](CC(C)C)NC(=O)NC1CCCc2ccccc21` (some centres not stated)?
AMA1 RON2 block: 7%; HCV inh: 3%; Pf growth 48h: -13%; Pf growth 96h: inconclusive; SARS PLpro yeast: -6%; NS1 inh: -30%

Results for O=C(O)c1sccc1Oc1ccc(NS(=O)(=O)c2ccccc2)cc1 ?
AMA1 RON2 block: -3%; HCV inh: 18%; Pf growth 48h: 10%[0.00184 µM]; Pf growth 96h: 5%; SARS PLpro yeast: 2%; NS1 inh: 5%

How did Cc1ccc(C2=C(Cl)C(=O)C(c3ccc(C)cc3)=C(Cl)C2=O)cc1 do in these assays?
NS1 inh: -8%

What do the screens show for `CC(C)C(Nc1ncnc2c1oc1ccccc12)C(=O)O` (configuration not stated)?
AMA1 RON2 block: 15%; HCV inh: 28%; Pf growth 48h: 23%; Pf growth 96h: 4.7µM*; SARS PLpro yeast: 0%; NS1 inh: -5%

Results for Cc1cccc(COCCN2CCN(S(=O)(=O)c3ccccc3)CCC2=O)c1 ?
AMA1 RON2 block: 10%; HCV inh: 4%; Pf growth 48h: -8%; Pf growth 96h: 15µM*; SARS PLpro yeast: 2%; NS1 inh: 2%

How did c1ccc(CCCCc2ccccn2)cc1 do in these assays?
AMA1 RON2 block: 2%; HCV inh: 6%

How did Cc1cc(C)nc(NC(=NCCc2c[nH]c3ccccc23)NC(=O)c2ccco2)n1 do in these assays?
AMA1 RON2 block: 8%; HCV inh: inconclusive; Pf growth 48h: 6.6µM*; Pf growth 96h: 5.9µM*; SARS PLpro yeast: 5%; NS1 inh: -14%

How did Cc1cc(OCC(=O)c2ccc(F)cc2)ccc1N1C(=O)CCC1=O do in these assays?
AMA1 RON2 block: 1%; HCV inh: -11%; Pf growth 48h: 2%; Pf growth 96h: 9.3µM*; SARS PLpro yeast: 2%; NS1 inh: 2%

What do the screens show for `COc1ccc(-c2cc(C3CCNCC3)[nH]n2)cc1`?
AMA1 RON2 block: -6%; HCV inh: -11%; Pf growth 48h: 2.6µM*; Pf growth 96h: 2.3µM*; SARS PLpro yeast: 12%; NS1 inh: 10%

How did Cc1cc(-n2c(C)cc(C(=O)CSc3ccccn3)c2C)no1 do in these assays?
AMA1 RON2 block: 3%; HCV inh: inconclusive; SARS PLpro yeast: -20%

Results for Cc1ccc(CNC(=O)CNC(=S)N(Cc2ccccc2)Cc2cccnc2)cc1 ?
AMA1 RON2 block: -3%; HCV inh: -16%; Pf growth 48h: -15%; Pf growth 96h: inconclusive; SARS PLpro yeast: 3%

What do the screens show for `CC(=O)Nc1ccc(N2C(=O)CSC2c2ccccc2[N+](=O)[O-])cc1` (configuration not stated)?
AMA1 RON2 block: 0%; HCV inh: -5%; Pf growth 48h: inconclusive; Pf growth 96h: 26%; SARS PLpro yeast: 9%

What do the screens show for `COc1ccc(CN2CCN(S(=O)(=O)c3ccccc3)CC2)c(OC)c1OC`?
AMA1 RON2 block: 4%; HCV inh: 10%

What do the screens show for `CN(CC(=O)N1CCN(c2ccccc2)CC1)C1CCCc2ccccc21` (configuration not stated)?
AMA1 RON2 block: -14%; HCV inh: 15%; Pf growth 48h: -16%; Pf growth 96h: -8%; SARS PLpro yeast: 0%; NS1 inh: 3%

How did O=C(NC1CCCCC1)C(c1cccnc1)N(CCc1ccccc1)C(=O)Cc1cccs1 (configuration not stated) do in these assays?
AMA1 RON2 block: -9%; HCV inh: 14%; Pf growth 48h: 13µM*; Pf growth 96h: 21%; SARS PLpro yeast: -4%; NS1 inh: -2%

How did Cc1cccc(Nc2cc(C)c3c(O)cccc3n2)c1C do in these assays?
AMA1 RON2 block: inconclusive; HCV inh: inconclusive; Pf growth 48h: 0.74µM*; Pf growth 96h: 1%; SARS PLpro yeast: -25%; NS1 inh: -21%

Results for O=C1NC(=O)N(CCc2ccc(F)cc2)C(=O)/C1=C\C=C\c1ccccc1 ?
AMA1 RON2 block: -7%; HCV inh: 4µM*; Pf growth 48h: 29%; Pf growth 96h: inconclusive; SARS PLpro yeast: 2%
